Screening results as filed in PubChem.
Only some compounds are listed: those with a hit (about 19% of all), similar ones and a draw of the others.
TDP1 cell noCPT – qHTS for Inhibitors of human tyrosyl-DNA phosphodiesterase 1 (TDP1): qHTS in cells in absence of CPT | DT40 Tdp1-/- hTDP1 cells, no CPT, ATP luminescence, 48 h | Potency, µM (top dose mostly 46.2 µM), without a hit: at the highest dose activity change, negative = growth inhibition, usual class: inhibitors | 420,000 compounds, 15% hits | AID 686978, 2013; further: potency means the concentration at half of the fitted maximal effect; nearly all actives have a fitted effect of over 55% in size
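Chicken DT40 Tdp1-/- cells stably complemented with human TDP1 were seeded at 400 cells/well with DMSO in place of 20 nM camptothecin. After compound pinning, cells grew at least 48 hr at 37 °C; viability read by CellTiter-Glo luminescence.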
TDP1 cell CPT – growth inhibition of DT40 Tdp1-/-;hTDP1 cells with camptothecin (screen for TDP1 inhibitors); 420,000 compounds, 12% hits; Potency, µM (highest dose often 46.2 µM), for the others: at the top dose activity change, negative = growth inhibition, actives largely listed as inhibitors; chicken DT40 Tdp1-/-;hTDP1 cells + 20 nM CPT, ATP luminescence, 48 h; further: potency means the concentration at half of the fitted maximal effect; nearly all actives have a fitted effect of over 55% in size
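Cell growth measured by CellTiter-Glo luminescence after a minimum 48 h, 37 C compound exposure with 20 nM CPT in Tdp1-knockout DT40 cells stably expressing hTDP1, seeded 400/well; qHTS titration format.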
HT1080-NT tox – kills 2HG-producing HT-1080-NT fibrosarcoma cells. Potency, µM (titrated, usually from 46.1 µM), for inactives: top-dose activity, negative = less viability, most hits filed as cytotoxic. 360,000 compounds, 1.6% hits. AID 686970. HT-1080-NT fibrosarcoma viability, CellTiter-Glo ATP luminescence, 48 h;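 further: NT is the 2HG producing partner of a matched IDH1 knockdown line; potency means the concentration at half of the fitted maximal effect; 0% = DMSO-treated cells and -100% = media-only wells without cells; nearly all actives have a fitted effect of over 55% in size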
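Viability by CellTiter-Glo luminescence after 48 h compound exposure at 37C of HT-1080-NT cells (750/well, RPMI, 5% FBS). % activity scaled between DMSO wells and medium-only wells, then curve-fitted and categorized by curve class.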
IL-1B inflam inh – inhibitors of inflammasome signaling (IL-1 beta secretion); THP-1 LPS/ATP IL-1B secretion, AlphaLISA, 16 h; hits give low values; activity change, % at 57.5 µM; 360,000 compounds, 4.7% hits; in the data active means activity change below about -50%; inconclusive means mostly about -30% to -49%
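THP-1 cells pretreated 1 hr with compounds (up to 57.5 uM final), then stimulated with LPS (250 ng/mL final) plus ATP (1.25 mM final); secreted IL-1B measured by AlphaLISA after 16 hr, decreased signal indicating inhibition.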
HT1080 IDH1KD tx – toxicity to HT-1080 IDH1 knockdown cells (counter line). Potency, µM (doses to about 46.1 µM), for the others: top-dose activity, negative = toxicity, most hits filed as cytotoxic. 360,000 compounds, 2% hits. AID 686971. HT-1080 IDH1 knockdown viability, ATP luminescence, 48 h;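 further: potency means the concentration at half of the fitted maximal effect; 0% = DMSO wells and -100% = cell-free medium wells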
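After a 2 h attachment period, IDH1KD HT-1080 cells took pin-transferred compound for 48 h at 37 °C; ATP-based luminescence after 10 min room-temperature reagent incubation reported viability.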
Starred values were filed as active, the others as inactive; u = inconclusive; x = no result given; [ ] = remark or other dose. Unless noted, the call rests on the fitted dose curve; in most records, active means well fitted curve in the direction sought with a large enough effect; inconclusive means small, poorly fitted or top-dose-only effect, or another doubt; inactive means no such curve, though single readings can be large; an effect the other way counts as inactive or inconclusive. Unless noted, on the % scale 0 is the no-effect control and ±100 the full control effect.

SMILES | TDP1 cell noCPT | TDP1 cell CPT | HT1080-NT tox | IL-1B inflam inh | HT1080 IDH1KD tx
CSc1cccc(NC(=O)CN(c2ccccc2)S(=O)(=O)N(C)C)c1 | 29µM* | 26µM* | -4% | 13 | u
CCOC(=O)C1(Cc2ccccc2C)CCCN(S(=O)(=O)CC)C1 (stereo unspecified) | 23µM* | u | 0% | 4 | 7%
CCCc1ccc(O)c(N=Cc2cc(Br)cc(OCC)c2O)c1 | 2.6µM* | 3.7µM* | u | 108 | 23µM*
CN(C)c1ccc(CN(Cc2ccco2)C(=O)c2ccc(C(C)(C)C)cc2)cc1 | 21µM* | 16µM* | x | x | x
O=C(C1=C[C@@H](c2coc3ccccc3c2=O)C[C@@H](OCc2ccc(CO)cc2)O1)N1CCN(Cc2ccccc2)CC1 | u | 18µM* | -2% | u | 2%
Oc1ccc(/C=N/Nc2cc(N3CCCC3)nc(N3CCCC3)n2)cc1O | 21µM* | 18µM* | -1% | 37 | -5%
COc1cccc(-c2nnc(NC(=O)CCS(=O)(=O)c3ccc(C)cc3)o2)c1 | u | u | 2% | u | -2%
O=C1CCCCCN1Sc1ccccc1 | 5.2µM* | 5.8µM* | -27% | -101* | -15%
COc1ccc(CNC(=O)c2ccc(-c3nc(CSc4ccccc4)c(C)o3)cc2)cc1 | -24% | -30% | x | x | x
Cc1ccc(CCNC(=O)c2ccc(CNS(=O)(=O)c3ccc(F)cc3)cc2)cc1 | 6.5µM* | 13µM* | x | x | x
COc1ccc(C(=O)c2c(NC(C)=O)sc3c2CCN(C(=O)OC(C)(C)C)C3)cc1 | u | -4% | u | x | u
CCc1nc(SCC(=O)N2CCC(C)CC2)c2c(=O)n(C)c(=O)n(C)c2n1 | 26µM* | u | 6% | 27 | -9%
COC(=O)c1ccc2c(=O)[nH]c(COC(=O)c3[nH]c(C)c(C(C)=O)c3C)nc2c1 | 16µM* | u | -12% | 32 | -17%
Cc1cccc(OCC(=O)NCC(=O)N/N=C/c2ccc(O)cc2O)c1 | 5.8µM* | 16µM* | -19% | 188 | 18µM*
Cn1c(=O)c2c(nc(N3CCN(Cc4ccccc4)CC3)n2CC(=O)c2ccccc2)n(C)c1=O | 0% | -21% | 12% | 12 | -2%
CCCCCCN1C[C@H](n2cc(-c3ccc(F)cc3)nn2)[C@@H](O)C[C@@H]1c1ccc(C)cc1 | 13µM* | 13µM* | -6% | 15 | 1%
COc1ccc(-c2cn(Cc3ccc4c(c3)C(=O)c3ccccc3C4=O)nn2)cc1 | u | u | -1% | -7 | 11%
Cc1ccc(F)cc1NC(=O)COC(=O)COc1ccc(C#N)cc1 | u | -19% | 14% | -4 | 16%
COc1ccc(CNCC(O)COc2ccc(C(C)(C)c3ccccc3)cc2)cc1 (stereo unspecified) | u | u | 21µM* | -100* | 16µM*
Nc1nccc(/C=C/c2c(F)cccc2Cl)n1 | -5% | -3% | -3% | -85* | -11%
C=CS(=O)(=O)N(Cc1ccc(Cl)c(Cl)c1)C[C@@H](O)CO | 21µM* | 21µM* | u | -104* | u
Cc1cc(C)nc(NC(=S)Nc2cccc(Cl)c2Cl)c1 | -23% | -16% | 23% | 0 | 22%
N/C(=N\OC(=O)c1ccc(Cl)cc1Cl)c1ccncc1 | 2% | -14% | -1% | -23 | -8%
Cc1ccccc1CN1C[C@@H]2C[C@@H](c3cnc(N4CCOCC4)s3)N3CCC[C@@]23C1=O | -2% | -2% | -2% | 11 | 6%
NCCNC(=O)c1c(O)c2cccc3c2n(c1=O)CCC3 | u | -2% | -5% | -92* | -2%
SMILES | TDP1 cell noCPT | TDP1 cell CPT | HT1080-NT tox | IL-1B inflam inh | HT1080 IDH1KD tx
CC(=O)c1ccc(N2CCN(C(=O)C3CCN(S(=O)(=O)c4cn(C)cn4)CC3)CC2)cc1 | -9% | -12% | x | x | x
CN(C)CCN1CCN(C2CN(Cc3cn(Cc4ccccc4C(F)(F)F)nn3)S(=O)(=O)C2)CC1 (stereo unspecified) | 0% | -13% | 21% | 61 | 15%
COc1cccc2c1CCC1CC(=O)CC[C@@]21C (stereo partly specified) | u | -18% | x | x | x
Cc1ccccc1C(=O)N/N=C/c1ccccn1 | u | u | -21% | 14 | u
CC(Sc1nncn1C)C(=O)Nc1ccc(N2CCCCC2)cc1 (stereo unspecified) | 14% | 0% | 12% | -7 | 8%
Cc1[nH]c2ccccc2c1/C=N/Nc1cccc(C(=O)O)c1 | -10% | 0% | 1% | 19 | -15%
O=C1NC(=O)C(Cc2ccccc2F)(C2CCN(Cc3cccn3-c3cccnc3)CC2)N1 (stereo unspecified) | -21% | 8% | x | x | x
CCn1cc(CN2CCC(n3nccc3NC(=O)c3ccccc3C)CC2)cn1 | -10% | -12% | 0% | 0 | -3%
COC(=O)c1cc(S(=O)(=O)N2CCC(c3ccccc3)C2)c[nH]1 (stereo unspecified) | u | 23µM* | u | 31 | -2%
CSc1ccc(NC(=O)C2(C)CCN2C(=O)Cc2ccc(C(C)(C)C)cc2)cc1 (stereo unspecified) | u | 23µM* | u | -6 | u
O=C(CNc1ccc2ccccc2c1)N/N=C/c1ccc(C(=O)O)cc1 | 2% | -2% | 1% | -2 | -4%
CNc1c(-n2cc(C(=O)OC)c(C(=O)OC)c2C(=O)OC)c(=O)n(C)c(=O)n1C | 9% | 17% | -2% | 8 | 6%
Cc1ccc(NC(=O)CN(c2ccc(Cl)cc2)S(=O)(=O)c2cc([N+](=O)[O-])ccc2Cl)cc1 | 23µM* | u | -18% | -99* | -20%
C/C(=N\NC(=O)CNC(=O)c1ccc(F)cc1)c1ccco1 | -5% | -2% | 3% | 14 | 6%
O=C1c2[nH]nc(-c3ccc(F)cc3)c2C(c2ccccc2F)N1c1ccccc1 (stereo unspecified) | 21µM* | u | x | x | x
COc1ccc(N2CCN(C(=O)CCNS(=O)(=O)c3ccc(Br)s3)CC2)cc1 | u | 13µM* | -3% | -3 | -2%[9.24 µM]
COc1cc(C(=O)NC(=S)Nc2ccc3c(c2)OCO3)cc(OC)c1OC | -8% | -2% | -3% | -1 | -12%
O=C1C(=O)N(CC2CCCO2)C(c2ccco2)/C1=C(/O)c1ccc(F)cc1 (stereo unspecified) | 11% | 5% | 12% | -8 | 20%
CCOc1cccc(CNc2ccc(O)cc2)c1OCc1ccc(Cl)cc1Cl | 21µM* | 15µM* | u | u | 21µM*
Cc1ccc(NC(=O)CCc2c(C)nn(-c3ccc(N4CCCCC4)nn3)c2C)cc1 | -18% | u | -8% | -2 | -17%
Cc1ccc2cc(CN(CCCN3CCOCC3)C(c3nnnn3Cc3ccco3)C(C)C)c(=O)[nH]c2c1C (stereo unspecified) | u | u | 0% | -9 | u
c1coc(C2Nc3ccccc3C3OCCC23)c1 (stereo unspecified) | -5% | 3% | 3% | 8 | 5%
